Source: PubChem BioAssay (NCI)
About 83,000 compounds went through this panel and 20% of them were active in at least one assay; those are over-represented in the sample as a whole.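 Percent growth is the endpoint: 0 to 100 indicates growth inhibition (40 means 60% inhibition), 0 means no net growth, and negative values indicate cell death.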 Unmarked numbers belong to inactive results. Activity calls are given as the source filed them. Rule for the calls: active = growth percent below 10; inactive = the rest.

System: HCT-15 colon
Experiment: NCI-60 one-dose screen, 48 h (100 = growth as untreated, 0 = no growth, -100 = all killed)
Settings: 10 µM unless noted

SMILES	growth
COc1cccc(C(=O)NNc2nc(Cl)nc(Cl)n2)c1	98.2%
O=C(/C=C/c1ccc(Cl)cc1)c1cccc(OCCCOc2cccc(C(=O)/C=C/c3ccc(Cl)cc3)c2)c1	90.3%
COc1cc(OC)cc(-c2ccc(-c3ccc(C(=N)N)o3)o2)c1	-6.9% (active)
Fc1cccc(-c2ccc3c(c2)C2(CCNCC2)CN3)c1	94.9%
S=C(c1ccc2c(c1)OCO2)N1CCN(c2cccc(Cl)c2)CC1	24.1%
O=C(NCc1cccc(CNC(=O)Nc2nc3ccccc3[nH]2)c1)Nc1nc2ccccc2[nH]1	69.5%
CCOC(=O)c1cnc2c(N=Nc3ccc(OC)cc3)c(N)nn2c1N	102%
Cc1ccc2nc(NC(=O)CSc3nc(-c4ccccc4)c(C#N)c4nnnn34)sc2c1	113%
C#CC#CC#CC#CC#CC#CC#CC#CC[C@@H]1OC[C@@H](COC(=O)O[C@@H](C(=O)O[C@H]2C[C@@]3(O)[C@@H](OC(=O)c4ccccc4)[C@@H]4[C@]5(OC(C)=O)CO[C@@H]5C[C@H](O)[C@@]4(C)C(=O)[C@H](OC(C)=O)C(=C2C)C3(C)C)[C@@H](NC(=O)c2ccccc2)c2ccccc2)O1	11%
COCCn1cc(-c2csc(-c3c[nH]c4ccc(Br)cc34)n2)c2cccnc21	13.1%
c1nc2ccc(-c3cc4ccc5[nH]ncc5c4c4c3CCCC4)cc2[nH]1	94.8%
O=[N+]([O-])c1ccc(-c2cn3nc(-c4c[nH]c5ccccc45)sc3n2)cc1	86%
CN(Cc1cnc2nc(N)nc(N)c2n1)c1ccc(C(=O)NC(CCC(=O)O)C(=O)O)cc1Br (centres undefined)	34.9%
COc1ccc(-c2nc3c(N)c(CO)cnc3s2)cc1	93.8%
O=C(Cn1nnc2ccccc21)N/N=C/c1c[nH]c2ccccc12	33.3%
N#Cc1cccc(C2C3=C(COC3=O)N(CCO)c3cc4c(cc32)OCO4)c1 (centres undefined)	26.1%
O=C(/C=C/C12c3ccccc3C(c3ccccc31)C1C(=O)NC(=O)C12)c1ccc(Br)cc1 (centres undefined)	36.1%
COc1cccc(/C=N/NC(=O)c2ccccc2N2CCCC2)c1O	19.4%
COc1cc(/C=C/C(=O)c2ccc(-n3cc(CN4CCN(c5cc6c(cc5F)c(=O)c(C(=O)O)cn6C5CC5)CC4)nn3)cc2)ccc1O	71.7%
C=CN(C(=O)N1CCN(c2cc3c(cc2F)c(=O)c(C(=O)O)cn3C2CC2)CC1)c1nc(-c2ccc(OC)cc2)cs1	13.6%
Oc1ccc(/C=C/c2ccc(O)cc2)cc1	33.3%
COc1ccc(/C=C/C(c2cc(OC)c(OC)c(OC)c2)n2ccnc2)cc1O (centres undefined)	24.9%
O=C(N=Nc1c(O)[nH]c2ccccc12)Nc1ccc(F)cc1	97%
O=c1ccc(=O)n(-c2nc(-c3ccc([N+](=O)[O-])cc3)cs2)[nH]1	96%
Oc1c(CN2CCC(N3CCCCC3)CC2)cc(Cc2cc(CN3CCC(N4CCCCC4)CC3)c(O)c3ncccc23)c2cccnc12	20.6%

System: HT29 colon
Experiment: as above
Settings: 10 µM unless noted

SMILES	growth
COc1ccc(/C(C)=C(\c2ccc(Cl)cc2)c2ccc(OCCN3CCCCC3)cc2)cc1	-2.6% (active)
CN(C)CCCC1(c2ccc(F)cc2)OCc2cc(-c3ccc4cc[nH]c4c3)ccc21 (centres undefined)	4.73% (active)
COc1ccc(/C=C/c2ccc3ccccc3n2)c(OC)c1	55.6%
CCCCNC(=O)c1cc([N+](=O)[O-])cc(C2CCCCC2)c1O	69.7%
Cc1ccc(C(=O)c2ccc(CC(=O)N=Nc3c(O)[nH]c4ccc(Br)cc34)n2C)cc1	105%
CC1=C(C(=O)Nc2ccccc2)C(c2ccc3c(c2)OCO3)NC(=S)N1 (centres undefined)	109%
Nc1nc(N)c2c(n1)NC(c1cccc(Nc3ccnc4cc(C(F)(F)F)ccc34)c1)CC(c1ccc(Br)cc1)=N2 (centres undefined)	10.9%
O=C1c2ccccc2C(=O)c2c1c(C(=O)NCc1ccccc1)c1ccccn21	80.6%
COc1ccc(-c2ccc(-c3ccc(C(=N)N)nc3)s2)cc1Cl	2.52% (active)
O=C(CI)NC(=O)NC(=O)NCc1ccccc1	17.2%
COc1ccc(C2=CC(c3cc(OC)c(OC)c(OC)c3)n3ncnc3N2)cc1 (centres undefined)	1.66% (active)
Cc1ccc(C(=O)Nc2cccc(C#Cc3cccc4[nH]nc(N)c34)c2)cc1C(F)(F)F	27.3%
CCOC(=O)c1ccccc1-c1c2ccc(=[N+](C)C)cc-2oc2cc(N(C)C)ccc12	-0.175% (active)
NC(=O)c1c(NC(=O)c2cccc(C(F)(F)F)c2)sc2c1CCC(=O)C2	3.32% (active)
COc1cccc(C(=O)NNc2nc(Cl)nc(Cl)n2)c1	98.8%
O=C(/C=C/c1ccc(Cl)cc1)c1cccc(OCCCOc2cccc(C(=O)/C=C/c3ccc(Cl)cc3)c2)c1	98.6%
COc1cc(OC)cc(-c2ccc(-c3ccc(C(=N)N)o3)o2)c1	8.19% (active)
Fc1cccc(-c2ccc3c(c2)C2(CCNCC2)CN3)c1	93.1%
S=C(c1ccc2c(c1)OCO2)N1CCN(c2cccc(Cl)c2)CC1	4.72% (active)
O=C(NCc1cccc(CNC(=O)Nc2nc3ccccc3[nH]2)c1)Nc1nc2ccccc2[nH]1	-45.7% (active)

SMILES	growth
CCOC(=O)c1cnc2c(N=Nc3ccc(OC)cc3)c(N)nn2c1N	99.3%
Cc1ccc2nc(NC(=O)CSc3nc(-c4ccccc4)c(C#N)c4nnnn34)sc2c1	106%
C#CC#CC#CC#CC#CC#CC#CC#CC[C@@H]1OC[C@@H](COC(=O)O[C@@H](C(=O)O[C@H]2C[C@@]3(O)[C@@H](OC(=O)c4ccccc4)[C@@H]4[C@]5(OC(C)=O)CO[C@@H]5C[C@H](O)[C@@]4(C)C(=O)[C@H](OC(C)=O)C(=C2C)C3(C)C)[C@@H](NC(=O)c2ccccc2)c2ccccc2)O1	101%
COCCn1cc(-c2csc(-c3c[nH]c4ccc(Br)cc34)n2)c2cccnc21	18.2%
c1nc2ccc(-c3cc4ccc5[nH]ncc5c4c4c3CCCC4)cc2[nH]1	58%
O=[N+]([O-])c1ccc(-c2cn3nc(-c4c[nH]c5ccccc45)sc3n2)cc1	95.3%
CN(Cc1cnc2nc(N)nc(N)c2n1)c1ccc(C(=O)NC(CCC(=O)O)C(=O)O)cc1Br (centres undefined)	21.2%
COc1ccc(-c2nc3c(N)c(CO)cnc3s2)cc1	97.7%
O=C(Cn1nnc2ccccc21)N/N=C/c1c[nH]c2ccccc12	13.1%
N#Cc1cccc(C2C3=C(COC3=O)N(CCO)c3cc4c(cc32)OCO4)c1 (centres undefined)	6.62% (active)
O=C(/C=C/C12c3ccccc3C(c3ccccc31)C1C(=O)NC(=O)C12)c1ccc(Br)cc1 (centres undefined)	20.1%
COc1cccc(/C=N/NC(=O)c2ccccc2N2CCCC2)c1O	69.3%
COc1cc(/C=C/C(=O)c2ccc(-n3cc(CN4CCN(c5cc6c(cc5F)c(=O)c(C(=O)O)cn6C5CC5)CC4)nn3)cc2)ccc1O	53.3%
C=CN(C(=O)N1CCN(c2cc3c(cc2F)c(=O)c(C(=O)O)cn3C2CC2)CC1)c1nc(-c2ccc(OC)cc2)cs1	15.4%
Oc1ccc(/C=C/c2ccc(O)cc2)cc1	101%
COc1ccc(/C=C/C(c2cc(OC)c(OC)c(OC)c2)n2ccnc2)cc1O (centres undefined)	71%
O=C(N=Nc1c(O)[nH]c2ccccc12)Nc1ccc(F)cc1	102%
O=c1ccc(=O)n(-c2nc(-c3ccc([N+](=O)[O-])cc3)cs2)[nH]1	55.6%
Oc1c(CN2CCC(N3CCCCC3)CC2)cc(Cc2cc(CN3CCC(N4CCCCC4)CC3)c(O)c3ncccc23)c2cccnc12	16%
